Source: PubChem
Only a selection was taken, and hits are over-represented in it overall.
HIV RNase H inh-1: blocks HIV-1 RNase H cleavage of RNA/DNA duplex; RT-RNase H RNA/DNA duplex cleavage, fluorescence; inhibition, % at 10 µM; hit rate 1.9% among 65,000; P04585; AID 565; in the data active = inhibition above about 50%
HIV RNase H inh-2: confirmation of HIV-1 reverse transcriptase RNase H inhibitors; shares compounds with HIV RNase H inh-1; Recombinant RT RNase H, fluorescent RNA/DNA duplex cleavage; inhibition, % at 10 µM; hit rate 39% among 1,000; in the data active = inhibition above about 48%; inconclusive = no clear call, values can overlap the other calls
* marks the source's active call; other numbers are inactive results; ? = inconclusive.

SMILES | HIV RNase H inh-1 | others
O=C(CCn1c(=O)sc2ccccc21)NCc1ccc2c(c1)OCO2 | -15
O=c1[nH]c2cc3c(cc2cc1CN(CCCO)Cc1nnnn1Cc1ccc(F)cc1)OCO3 | -23
O=C(N1CCOCC1)N1CCC(n2nnc3cc(F)ccc32)CC1 | 84* | HIV RNase H inh-2=34
O=C(CSc1nnc(CNc2ccccc2)o1)c1ccc2c(c1)OCCO2 | -81
O=c1/c(=C\c2cccnc2)sc2nc3ccccc3n12 | -30
Clc1ccc(-c2nn3c(-c4ccncc4)nnc3s2)c(Cl)c1 | 0
CN1CCc2nc(SCC(=O)Nc3ccc(F)cc3)c(C#N)cc2C1 | 11
CCc1c(C)nc(N)n2c(SCC(=O)N3CCCC(C)C3)nnc12 (centres undefined) | 3
COc1ccc(C(=O)CSc2nnc(-c3ccc(C)cc3)o2)cc1 | 26
CCOC(=O)c1cc2sc(C)cc2n1CC(=O)Nc1ccc2c(c1)OCCO2 | 58* | HIV RNase H inh-2=?
Cc1ccc2cc(CN(C(=O)c3ccco3)c3ccccc3C)c(=O)[nH]c2c1 | 70* | HIV RNase H inh-2=39
Cc1c(NC(=O)C(C)N2CC(C)OC(C)C2)c(=O)n(-c2ccccc2)n1C (centres undefined) | 4
Cc1cc(NC(=O)CSc2nc3ccccc3[nH]2)no1 | -3
O=C(Nc1ccccc1F)c1ccc(S(=O)(=O)NCC2CCCO2)cc1 (centres undefined) | 6
c1ccc(-n2c(-c3ccco3)nnc2N2CCOCC2)cc1 | -7
CCCCNC(=O)c1sc(=S)n2c1[nH]c(=O)c1ccccc12 | 11
CCOC(=O)c1cn(CC(=O)Nc2ccc3c(c2)OCCO3)nn1 | -6
CC(=O)Nc1nc2n(n1)C(c1ccccc1)C=C(c1ccccc1)N2 (centres undefined) | -5
CC(C)Cn1c(=O)c(C(=O)Nc2ccncc2)c(O)c2ccccc21 | 71* | HIV RNase H inh-2=47
CC(=O)C1=C(O)C(=O)N(c2cccc(C(=O)O)c2)C1c1ccc(F)cc1 (centres undefined) | -19
Cc1ccccc1N1C(=O)c2sc3nc4c(c(=O)n3c2C1=O)CCC4 | 88* | HIV RNase H inh-2=80*
Cc1ccc(C(=O)c2coc3ccc(O)c(CN4CCN(C)CC4)c23)cc1 | -9
Cc1cccc(C)c1OCC(=O)Nc1cccc(-c2nnc(-c3ccccc3)o2)c1 | 2
c1coc(-c2nnc3sc(C4CCCCC4)nn23)c1 | 75* | HIV RNase H inh-2=?
Fc1ccc2c(c1)nnn2C1CCN(Cc2ccccc2)CC1 | -11
SMILES | HIV RNase H inh-1 | others
COc1cccc(-n2c(SCC(=O)Nc3cc(C)on3)nc3c([nH]c4ccccc43)c2=O)c1 | -4
CN1C(=O)c2oc3ccc(Br)cc3c(=O)c2C1c1ccncc1 (centres undefined) | -1
CC(C)CN(C(=O)COC(=O)c1ccc2c(c1)NC(=O)CS2)C1CCS(=O)(=O)C1 (centres undefined) | 77* | HIV RNase H inh-2=79*
NC(=O)C1(N2CCCCC2)CCN(Cc2ccccc2Cl)CC1 | -1
CC(=O)Cc1nsc(NC(=O)c2cc(-c3ccccc3Cl)oc2C)n1 | -5
Cc1ccc2nc(SCC(=O)Nc3cc(C)on3)[nH]c2c1 | -2
COc1ccc(-n2c(N)c(Br)c(=O)[nH]c2=O)cc1 | -3
CC(C)(C)NC(=O)CN(C(=O)CS(=O)CC(=O)Nc1ccc(F)cc1)c1ccc(Cl)cc1 (centres undefined) | 5
O=c1[nH]c2cc3c(cc2cc1CN(CC1CCCO1)S(=O)(=O)c1ccccc1)OCCO3 (centres undefined) | -9
Cc1cc(C(=O)N2CCOCC2)n(-c2ccccc2)n1 | -7
Nc1c(C(=O)NCc2ccco2)sc2nc(N3CCOCC3)c3c(c12)CCCC3 | 54* | HIV RNase H inh-2=3
O=C(CS(=O)(=O)Cc1ccccc1)Nc1nc2c(s1)CCCC2 | -5
CCN(CC)CCCNC(=O)c1cn(CCOC)c(=O)c2c1c1ccccc1n2C | 8
CC(C(=O)N1c2ccc(F)cc2CCC1C)N1C(=O)c2ccccc2C1=O (centres undefined) | -6
O=C(COc1cccc(C(F)(F)F)c1)Nc1ccc(S(=O)(=O)N2CCCC2)cc1 | -5
Cc1ccc(CNC(=O)c2coc(=O)c3ccccc23)o1 | -18
Clc1ccccc1-c1nn2c(-c3ccncc3)nnc2s1 | 87* | HIV RNase H inh-2=57*
Nc1nc(-c2ccco2)c(-c2ccco2)s1 | -6
O=C(c1cccc(S(=O)(=O)N2CCCC2)c1)c1nnc(-c2ccncc2)o1 | 6
COc1ccccc1N(O)C1CC(=O)N(c2ccc(F)cc2)C1=O (centres undefined) | 63* | HIV RNase H inh-2=20
CCOC(=O)c1sc(NC(=O)CSc2ccccn2)c(C#N)c1C | 19
Cc1cccc(-n2ccnc2SCC(=O)Nc2nccs2)c1C | -41
Cc1nn(-c2ccccc2)c(C)c1C(=O)OCC(=O)Nc1ccc2c(c1)OCO2 | 1
Nc1ccnc(C(F)(F)F)c1C(=O)c1ccccc1 | -28
